Screening results: PubChem, several laboratories
Sampled rows, rich in hits. Any-hit rate of the full collection: about 1.5%.
TMEM16A inh: TMEM16A chloride channel inhibitors, primary screen, cell-based, HTS. AID 588511, 2011. 310,000 compounds, 1.2% hits. normalized B-score (activity score, 25-100; higher = stronger inhibition) at 10 µM. Anoctamin-1 (Mus musculus), Q8BHY3. HEK293 TMEM16A/YFP iodide influx fluorescence, ionomycin;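 active = ratio plate-corrected score three or more library SD toward inhibition, starting fluorescence score within five deviations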;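 also: score derived from kinetic fluorescence span divided by baseline fluorescence per well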
Target sequence (Q8BHY3 whole entry, looked up): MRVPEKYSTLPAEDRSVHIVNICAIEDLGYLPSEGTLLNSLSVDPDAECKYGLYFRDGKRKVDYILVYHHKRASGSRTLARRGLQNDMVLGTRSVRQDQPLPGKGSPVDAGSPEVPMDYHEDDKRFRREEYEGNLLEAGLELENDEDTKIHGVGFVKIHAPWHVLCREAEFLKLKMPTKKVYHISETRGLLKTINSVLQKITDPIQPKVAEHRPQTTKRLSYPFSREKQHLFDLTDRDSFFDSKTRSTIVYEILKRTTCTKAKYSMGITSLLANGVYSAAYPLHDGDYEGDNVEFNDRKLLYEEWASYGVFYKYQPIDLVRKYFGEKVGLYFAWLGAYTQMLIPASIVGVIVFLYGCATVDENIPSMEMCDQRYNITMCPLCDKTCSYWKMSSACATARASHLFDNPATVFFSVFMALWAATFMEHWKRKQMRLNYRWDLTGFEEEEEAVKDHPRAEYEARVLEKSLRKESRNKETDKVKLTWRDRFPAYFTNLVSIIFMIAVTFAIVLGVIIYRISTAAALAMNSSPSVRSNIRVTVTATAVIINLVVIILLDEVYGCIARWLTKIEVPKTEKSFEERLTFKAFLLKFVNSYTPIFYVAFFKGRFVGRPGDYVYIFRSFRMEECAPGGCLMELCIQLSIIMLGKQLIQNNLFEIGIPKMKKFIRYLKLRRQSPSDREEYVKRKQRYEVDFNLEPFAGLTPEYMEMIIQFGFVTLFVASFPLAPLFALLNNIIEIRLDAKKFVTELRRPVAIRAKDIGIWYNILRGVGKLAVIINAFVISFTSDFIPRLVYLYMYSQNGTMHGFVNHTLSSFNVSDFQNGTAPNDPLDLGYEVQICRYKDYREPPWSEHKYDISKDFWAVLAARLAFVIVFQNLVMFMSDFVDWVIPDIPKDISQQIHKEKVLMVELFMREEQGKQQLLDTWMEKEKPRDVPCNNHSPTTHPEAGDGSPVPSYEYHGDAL
ABCB6 inh MLPCN: ABCB6 transporter inhibitors, primary screen, K562-ABCB6 cells, flow cytometry, MLPCN library. fluorescence ratio to DMSO, % at 10 µM. K562-ABCB6 porphyrin accumulation, 1 h; stronger effect = lower value. 360,000 compounds, 0.19% hits;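 active = fluorescence ratio to DMSO below 75%, the collection mean minus 3 SD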;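 also: signal is porphyrin accumulated inside mitochondria; lower ratio means ABCB6 inhibition with less porphyrin fluorescence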
ANO1 activ: TMEM16A chloride channel activators or potentiators, primary screen, cell-based, HTS. HEK293 TMEM16A/YFP-H148Q/I152L, iodide quench fluorescence; stronger effect = lower value. AID 623877, 2012. Anoctamin-1 (Mus musculus), Q8BHY3. B-score at 10 µM. 340,000 compounds, 0.3% hits;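 active = fluorescence-ratio B-score plate-corrected deviation score at least 3 library SD below zero, with starting fluorescence score within 5 deviations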;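 also: channel opened by trigger with iodide after compound preincubation; score built on the fluorescence ratio of max minus min over baseline; more negative score means more quench and so TMEM16A activation or potentiation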
DAGLB inhibitor: DAGLB lipase inhibitors, primary screen, biochemical, fluorescence, HTS | Diacylglycerol lipase-beta (Homo sapiens), Q8NCG7 | HEK293T DAGLB membrane lysate, EnzChek fluorogenic substrate | 340,000 compounds, 0.059% hits | inhibition, % at 5.17 µM; in the data active = inhibition above about 34%
hiPSC survival: enhancers of single-cell hiPSC survival, primary screen, ATPlite luminescence | survival enhancement, % at 20 µM | 360,000 compounds, 0.044% hits | 100% = ROCK inhibitor wells, 0% = DMSO; in the data active = survival enhancement above about 18%;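 also: cells exposed to compounds for 16 hours before the ATP read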
Hits are given with their value.

`CCOc1ccc(Br)cc1CC(=O)O` gave TMEM16A inh inactive, ABCB6 inh MLPCN inactive, ANO1 activ inactive, DAGLB inhibitor inactive and hiPSC survival inactive.
For Cc1ccc(S(=O)(=O)/N=C2/NC(=O)/C(=C/c3ccc(Br)o3)S2)cc1 the results were TMEM16A inh 25, ABCB6 inh MLPCN inactive, ANO1 activ inactive, DAGLB inhibitor inactive and hiPSC survival inactive.
For COC(=O)c1ccccc1NC(=S)NC(=O)COc1ccccc1 the results were TMEM16A inh inactive, ABCB6 inh MLPCN inactive, ANO1 activ inactive, DAGLB inhibitor inactive and hiPSC survival inactive.
Screening CC(C)Oc1ccc(C(=O)Nc2c3c(nn2C(C)(C)C)CS(=O)(=O)C3)cc1 returned TMEM16A inh inactive, ABCB6 inh MLPCN inactive, ANO1 activ inactive, DAGLB inhibitor inactive and hiPSC survival inactive.
Screening O=Cc1nccc2ccccc12 returned ABCB6 inh MLPCN inactive, ANO1 activ -6.5, DAGLB inhibitor inactive and hiPSC survival inactive.
`Cc1ccc(S(=O)(=O)Nc2ccccc2N2CCCCC2)cc1` gave ABCB6 inh MLPCN inactive, ANO1 activ -20, DAGLB inhibitor inactive and hiPSC survival inactive.
For COc1ccccc1C(=O)NC(CCSC)C(=O)OCC(=O)NC(=O)NCc1ccco1 (stereo unspecified) the results were TMEM16A inh inactive, ABCB6 inh MLPCN inactive, ANO1 activ -24, DAGLB inhibitor inactive and hiPSC survival inactive.
`Cc1ccccc1C(=O)OC1OC(=O)C(Cl)=C1Nc1ccc(C(=O)O)cc1` (stereo unspecified) gave TMEM16A inh inactive, ABCB6 inh MLPCN inactive, ANO1 activ inactive, DAGLB inhibitor inactive and hiPSC survival inactive.
For COCCn1c(C)cc(C(=O)COC(=O)C23CC4CC(CC(O)(C4)C2)C3)c1C the results were TMEM16A inh inactive, ABCB6 inh MLPCN 2.0, ANO1 activ inactive, DAGLB inhibitor inactive and hiPSC survival inactive.
`COc1cc(/C=C2\C(=N)N3N=CSC3=NC2=O)cc(Br)c1OC(=O)c1ccco1` gave TMEM16A inh inactive, ABCB6 inh MLPCN inactive, ANO1 activ -8.9, DAGLB inhibitor inactive and hiPSC survival inactive.
Screening CC(C(=O)Nc1ccc(S(=O)(=O)N2CCOCC2)cc1)N(c1ccccc1)S(C)(=O)=O (stereo unspecified) returned TMEM16A inh inactive, ABCB6 inh MLPCN inactive, ANO1 activ -10, DAGLB inhibitor inactive and hiPSC survival inactive.
`O=C(Nc1ccn(CCCN2CCN(Cc3ccc(F)cc3)CC2)c(=O)n1)OCc1ccccc1` gave ABCB6 inh MLPCN inactive, DAGLB inhibitor inactive and hiPSC survival inactive.
`Cn1cc(Br)c(C(=O)NC(=S)Nc2ccc(S(N)(=O)=O)cc2)n1` gave TMEM16A inh inactive, ABCB6 inh MLPCN inactive, ANO1 activ -6.4, DAGLB inhibitor inactive and hiPSC survival inactive.
For Cc1nn(-c2cc(C(F)(F)F)ccc2Cl)c2nc(C(F)(F)F)[nH]c(=O)c12 the results were TMEM16A inh inactive, ABCB6 inh MLPCN inactive, ANO1 activ inactive, DAGLB inhibitor inactive and hiPSC survival inactive.
For COc1cc([C@@H]2c3cc4c(cc3[C@@H](O[C@@H]3O[C@@H]5CO[C@@H](C)O[C@H]5[C@H](O)[C@H]3O)[C@H]3COC(=O)[C@H]23)OCO4)cc(OC)c1O the results were TMEM16A inh inactive, ABCB6 inh MLPCN inactive, ANO1 activ inactive, DAGLB inhibitor inactive and hiPSC survival inactive.
For O=C(Cc1ccccc1F)Nc1nc(-c2ccc(F)cc2)cs1 the results were TMEM16A inh 25, ABCB6 inh MLPCN inactive, ANO1 activ inactive, DAGLB inhibitor inactive and hiPSC survival inactive.
CC1(c2nnc(-c3ccccc3)o2)CC(c2cccc(Cl)c2)=NO1 (stereo unspecified) was read as TMEM16A inh inactive, ABCB6 inh MLPCN inactive, ANO1 activ inactive, DAGLB inhibitor inactive and hiPSC survival inactive.
For S=c1[nH]nc(Cc2cccc3ccccc23)n1-c1ccccc1 the results were TMEM16A inh inactive, ABCB6 inh MLPCN inactive, ANO1 activ -7.2, DAGLB inhibitor inactive and hiPSC survival inactive.
For O=C(NNC(=O)c1ccccc1O)c1ccc(Cl)c(S(=O)(=O)N2CCc3ccccc32)c1 the results were TMEM16A inh 100, ABCB6 inh MLPCN inactive, ANO1 activ inactive, DAGLB inhibitor inactive and hiPSC survival inactive.
CC(C)CNS(=O)(=O)c1ccc(CCC(=O)N2CCN(Cc3ccccc3)CC2)cc1 was read as TMEM16A inh inactive, ABCB6 inh MLPCN inactive, ANO1 activ inactive, DAGLB inhibitor inactive and hiPSC survival inactive.
